The record followed here is PubChem BioAssay AID1479148 (National Center for Advancing Translational Sciences (NCATS), 2020).

The structures appear in SMILES notation. Results filed as inconclusive are left out. Calls of active or inactive are those of the source. Calls come from the whole dose curve.

The experiment is described as follows: Confirmatory qHTS for inhibitors of SARS-S pseudo-typed particle cell entry. To be noted: SARS-S pseudotyped particle cell entry, reporter luminescence; series mostly up to 57.1 µM; activity change, negative = inhibition: at the top concentration. On the technique in general: In qHTS, concentration-response curves come from the screen itself.
Regarding `C=CC(=O)Nc1cc(Nc2nccc(-c3cn(C)c4ccccc34)n2)c(OC)cc1N(C)CCN(C)C`, the Potency is 1.52 µM (active).
Same read-out and setting: with `CN(C)CCC=C1c2ccccc2C(C)(C)c2ccccc21` the figure was 10.8 µM (active); with `COC(=O)C1=C(C)NC(C)=C(C(=O)OCC(C)C)C1c1ccccc1[N+](=O)[O-]` (stereo not drawn), 19.2 µM (active); with `CCN(CC)CCNC(=O)c1c(C)[nH]c(/C=C2\C(=O)Nc3ccc(F)cc32)c1C`, 6.07 µM (active).
For `O=c1ccc2ccccc2o1`, the “activity change, negative = inhibition” value was -29.6% (inactive).
In the case of `Nc1ccn([C@@H]2O[C@H](CO)[C@@H](O)C2(F)F)c(=O)n1`, the Potency is 0.192 µM (active).
Still for that read-out and setting: with `O=c1c(C2CC(c3ccc(-c4ccc(Br)cc4)cc3)Cc3ccccc32)c(O)sc2ccccc12` (stereo not drawn) the figure was 13.6 µM (active); with `CC[C@@]1(O)C(=O)OCc2c1cc1n(c2=O)Cc2c-1nc1ccccc1c2/C=N/OC(C)(C)C`, 0.0857 µM (active).
On the same count and under the same terms, with `COc1cccc2c1C(=O)c1c(O)c3c(c(O)c1C2=O)C[C@@](O)(C(=O)CO)CC3OC1CC(N2CCOC(OC)C2)C(O)C(C)O1` (stereo partly drawn) the figure was 0.0961 µM (active); with `C=C(C)[C@H]1Cc2c(ccc3c2O[C@@H]2COc4cc(OC)c(OC)cc4[C@@H]2C3=O)O1`, 0.0341 µM (active).
Still for that read-out and setting: with `NCCNc1ccc(NCCN)c2c1C(=O)c1ccncc1C2=O` the figure was 0.857 µM (active); with `O=C(Nc1ccc([N+](=O)[O-])cc1Cl)c1cc(Cl)ccc1O`, 0.541 µM (active); with `Oc1c(Cl)cc(Cl)c(Cl)c1Cc1c(O)c(Cl)cc(Cl)c1Cl`, 1.21 µM (active).
Regarding `Cc1oncc1C(=O)Nc1ccc(C(F)(F)F)cc1`, the “activity change, negative = inhibition” value is 0% (inactive).
On to `Cc1cn([C@H]2C[C@H](N=[N+]=[N-])[C@@H](CO)O2)c(=O)[nH]c1=O`, for which the Potency was 0.271 µM (active).
With `CC(C)OC(=O)OCOP(=O)(CO[C@H](C)Cn1cnc2c(N)ncnc21)OCOC(=O)OC(C)C`, the Potency was 0.0429 µM (active).
On the same count and under the same terms, the same measure for `CC(=O)[C@]1(O)Cc2c(O)c3c(c(O)c2[C@@H](O[C@H]2C[C@H](N)[C@H](O)[C@H](C)O2)C1)C(=O)c1ccccc1C3=O`: 6.07 µM (active).
As for `CCCCCCOC(=O)NC(=N)c1ccc(NCc2nc3cc(C(=O)N(CCC(=O)OCC)c4ccccn4)ccc3n2C)cc1`, the “activity change, negative = inhibition” value is -68.1% (inactive).
Take `Cc1cc(C(C#N)c2ccc(Cl)cc2)c(Cl)cc1NC(=O)c1cc(I)cc(I)c1O` (stereo not drawn): the Potency is 30.4 µM (active).
The same measure, in the same setting: the same measure for `CCC(C)(C)C(=O)O[C@H]1C[C@@H](C)C=C2C=C[C@H](C)[C@H](CC[C@@H]3C[C@@H](O)CC(=O)O3)[C@H]21`: 0.607 µM (active).
With `Nc1nc(Cl)nc2c1ncn2C1CC(O)C(CO)O1` (stereo not drawn), the Potency was 12.1 µM (active).
Same read-out and setting: the same measure for `CN1CCCCC1CCN1c2ccccc2Sc2ccc(S(C)=O)cc21` (stereo not drawn): 27.1 µM (active); for `CC(C)C[C@H](NC(=O)[C@H](CCc1ccccc1)NC(=O)CN1CCOCC1)C(=O)N[C@@H](Cc1ccccc1)C(=O)N[C@@H](CC(C)C)C(=O)[C@@]1(C)CO1`: 0.681 µM (active).
For `CCn1cc(C(=O)O)c(=O)c2cc(F)c(N3CCNC(C)C3)c(F)c21` (stereo not drawn), the “activity change, negative = inhibition” value is -1.43% (inactive).
Consider `CC[C@@]1(O)C(=O)OCc2c1cc1n(c2=O)Cc2cc3c([N+](=O)[O-])cccc3nc2-1`, for which the Potency was 0.124 µM (active).
Still for that read-out and setting: with `Cc1nnc(C(=O)NC(C)(C)c2nc(C(=O)NCc3ccc(F)cc3)c(O)c(=O)n2C)o1` the figure was 0.0108 µM (active); with `CC(C)(C)NCC(O)COc1ccccc1C1CCCC1` (stereo not drawn), 3.41 µM (active).
Same read-out and setting: with `C=C1c2c(Cl)ccc(O)c2C(O)=C2C(=O)[C@@]3(O)C(O)=C(C(N)=O)C(=O)[C@@H](N(C)C)[C@@H]3[C@@H](O)[C@H]12` the figure was 15.2 µM (active).
Still for that read-out and setting: the same measure for `C/C=C(/C)C(=O)O[C@H]1C(C)=CC23C(=O)C(C=C(CO)[C@@H](O)[C@]12O)[C@H]1[C@@H](C[C@H]3C)C1(C)C` (stereo partly drawn): 0.0121 µM (active); for `COc1cc([C@@H]2c3cc4c(cc3C(O[C@@H]3O[C@@H]5CO[C@@H](c6cccs6)OC5[C@H](O)[C@H]3O)C3COC(=O)[C@@H]32)OCO4)cc(OC)c1O` (stereo partly drawn): 1.08 µM (active); for `CN1CCN(CCC=C2c3ccccc3Sc3ccc(S(=O)(=O)N(C)C)cc32)CC1`: 6.07 µM (active).
`COc1cccc2c1C(=O)c1c(O)c3c(c(O)c1C2=O)C[C@@](O)(C(C)=O)C[C@@H]3O[C@H]1C[C@H](N)[C@H](O)[C@H](C)O1`: the Potency is 2.15 µM (active).
As for `N/C(=N\N=C\c1ccc(Cl)cc1)N/N=C/c1ccc(Cl)cc1`, the “activity change, negative = inhibition” value is -27% (inactive).
